Measurements: PubChem BioAssay AID2685 (National Center for Advancing Translational Sciences (NCATS), 2010)
About 2,100 (0.66%) of roughly 320,000 compounds were called active. About 53% were inconclusive and are not listed. Calls come from the whole dose curve; as a rule, active = well fitted inhibition curve with a large enough effect in the signal ratio, with a control signal flat (not every such curve was filed as active); inconclusive = small, poorly fitted or top-dose-only effect, or effect the other way, or a change in a side signal; inactive = flat fitted curve, though single readings scatter; the % refers to the signal ratio. Many of the other results were omitted from the sample, so actives are more common in it than they were.

Experiment: qHTS Assay for Lipid Storage Modulators in Drosophila S3 Cells;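 for cell number change: cells counted by Cell Tracker Red CMTPX staining in the red channel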; for lipid storage change, negative = inhibition: % is set by controls: 0 for no effect and ±100 for the full control effect
Conditions: BODIPY lipid droplet fluorescence, 18-24 h, cells fed with added oleic acid; cell number change: measured here: cell count max response; series mostly up to 46.1 µM; lipid storage change, negative = inhibition: at the top concentration
Text: NIH Molecular Libraries Probe Production Centers Network [MLPCN] NIH Chemical Genomics Center [NCGC] MLPCN Grant: 1 R03 MH085686-01 Assay Submitter (PI): Beller, Mathias; Max-Planck-Institut fur Biophysikalische Chemie NCGC Assay Overview: Storing lipids as a reservoir for energy or the anabolism of elementary metabolites is a common feature of probably all cells and is conserved from bacteria to humans. The universal cellular lipid storage organelle is the so-called lipid storage droplet (LD). Although ubiquitous, LDs share a simple structure composed of a hydrophobic core that harbors the storage lipids, which is shielded by a droplet-specific phospholipid monolayer to which proteins are attached. The current model of LD biogenesis involves an incorporation of the lipid core into the membrane leaflets of the endoplasmic reticulum (ER) followed by a subsequent budding-like maturation of a LD, which ultimately pinches off. Once released, LD volume can increase by localized lipogenesis or fusion of existing droplet. Storage lipids are re-mobilized enzymatically by lipase activity. Lipase regulation in the adipocyte is heavily studied and involves multiple components including catecholamine signaling, the LD-associated proteins Perilipin and comparative gene identification (CGI-58) and at least two lipases named hormone sensitive lipase (HSL) and adipocyte triglyceride lipase (ATGL). LD regulation outside of the adipocyte is poorly understood and only few components are known. However, there is an urgent need to learn more about ectopic fat depots as mislocalized storage of lipids, for example in the liver or muscle, is an eminent health problem associated with insulin resistance or the metabolic syndrome. We developed a laser-scanning cytometer assay to enable 1,536-well screening and combined the results of the small molecules screen with an RNAi database based on lipid storage.
Triacsin C (Sigma-Aldrich T-4540), an inhibitor of long-chain fatty acyl CoA synthetase that blocks synthesis of triglycerides, was used as a positive control for lipid under-storage. A total of 23 nL of compound solution of different concentrations were transferred to the assay plates using a Kalypsys pin tool equipped with a 1,536-pin array containing 10-nL slotted pins (FP1S10, 0.457-mm diameter, 50.8 mm long; V&P Scientific). One microliter of oleic acid (400 uM) was added, and the plate was lidded with stainless steel rubber gasket lined lids containing pinholes. […] Fluorescence was detected by excitation of the fluorophores with a 488-nm laser on an Acumen Explorer (TTP Lab Tech). The total intensity in channel 2 (500-530 nm) reflected lipid droplet accumulation. Cells were detected using channel 3 (575-640 nm) with 5-um width and 100-um depth filters. The ratio of the number of objects in PMT channel 2 over the number of objects in PMT channel 3 was also calculated. Percent activity was computed relative to an internal control (100% inhibited lipid droplet deposition due to the presence of 20 uM Triacsin C), which was added to 32 wells/plate.
Potency is the fitted concentration of half-maximal effect.

SMILES	lipid storage change, negative = inhibition	cell number change [%]	outcome	Potency
CN(C(=O)CCn1c(=S)oc2ccccc21)c1ccc(F)cc1	7.47% (inactive)	7.52		
CCN(CC)S(=O)(=O)c1ccc(S(=O)(=O)N(CC(=O)Nc2ccccc2)Cc2ccco2)cc1	-6% (inactive)	-12.6		
O=C1ON=C(c2ccccc2)/C1=C/c1ccccc1		-8.78	inactive	
O=C(Cc1c(Cl)cccc1Cl)Nc1ccc(S(=O)(=O)Nc2ncccn2)cc1	-17.5% (inactive)	17.5		
CN(C)S(=O)(=O)c1ccc(C(=O)NCCOc2ccc(F)cc2)cc1		5.77		18.4 µM (active)
NC(=O)Cn1cc(/C=N\NS(=O)(=O)c2cccc([N+](=O)[O-])c2)c2ccccc21	2.72% (inactive)	1.79		
CCc1cccc(OCC(=O)Nc2cc(S(=O)(=O)N3CCOCC3)ccc2N2CCCC2)c1		-12.1		13 µM (active)
CS(=O)(=O)N(CC(=O)NCC1CCCO1)c1cccc(Cl)c1 (configuration not stated)	-1.35% (inactive)			
COc1ccc(CN2CCSCC2)cc1C		8.44		23.1 µM (active)
O=C(CSc1ncn[nH]1)Nc1cc(S(=O)(=O)N2CCCC2)ccc1Cl			inactive	
O=C(c1sc(N2CCOCC2)nc1-c1ccccc1)N1CCCCC1		3.25	inactive	
CNS(=O)(=O)c1ccc(NC(=O)c2cncc(Br)c2)cc1			inactive	
O=C(Nc1cccc([N+](=O)[O-])c1)Nc1cccc([N+](=O)[O-])c1	-13.5% (inactive)	-6.97		
CCN(CC)S(=O)(=O)c1cc(OC)c(Cl)cc1OC	21.7% (inactive)	14.5		
CCOC(=O)C1CCN(C(=O)C(CCSC)NC(=O)COc2ccccc2)CC1 (configuration not stated)	-10.9% (inactive)	22.1		
O=C1CC(c2ccc3c(c2)OCCO3)Oc2ccccc21 (configuration not stated)	9.86% (inactive)	8.06		
CS(=O)(=O)N1CCN(c2ccccc2NC(=O)c2ccc([N+](=O)[O-])o2)CC1		-11.1	inactive	
COCCNC(=S)Nc1ccc(S(=O)(=O)Nc2ncccn2)cc1	6.38% (inactive)			
COc1ccc(S(=O)(=O)N(C)CC(=O)N2CCCC2)cc1	-3.08% (inactive)	-6.74		
COC(=O)c1ccncc1C(=O)Nc1ccc(Oc2ncc(C(F)(F)F)cc2Cl)cc1	-11.6% (inactive)	-10.1		
O=C1c2ccccc2C(=O)C1c1ccccc1	2.57% (inactive)	3.81		
O=C(/C=C/c1ccc(F)cc1)N1CCN(c2ncccn2)CC1	-0.413% (inactive)	20.7		
Cc1ccc(NC(=O)c2c(F)cccc2Cl)cc1NS(C)(=O)=O	-2.17% (inactive)	5.84		

SMILES	lipid storage change, negative = inhibition	cell number change [%]	outcome	Potency
O=C1Cc2ccccc2C(=O)N1c1ccccc1		9.57		10.3 µM (active)
Cc1ccccc1CSc1nnc(NC(=O)Cc2cccs2)s1	18.3% (inactive)	0.934		
Cc1cccc(-c2nc3sc(C)cc3c(=O)o2)c1	-0.0238% (inactive)	1.66		
CC(C)(C)C(=O)CC1(O)C(=O)N(Cc2ccc(Cl)cc2)c2ccccc21 (configuration not stated)	2% (inactive)	7.61		
CC(CNC(=O)Cn1ccc2cc(S(=O)(=O)N3CCCC3)ccc21)c1ccccc1 (configuration not stated)		5.34	inactive	
Cc1cc(=O)n2nc(N3CCCC3C(=O)NCCCN3CC(C)CC(C)C3)sc2n1 (configuration not stated)		-13.9		5.17 µM (active)
CN(C)S(=O)(=O)c1cccc(-c2nnc(SCC(=O)NCCCCCC(=O)O)n2-c2ccc(F)cc2)c1	8.47% (inactive)	5.6		
CCc1ccc(OCC(=O)N(C)CCC#N)c(Br)c1			inactive	
CC(=O)N1CCC(N2CCN(c3ccccc3F)CC2)CC1	-6.18% (inactive)	-0.227		
Cc1ccc(NC(=O)c2cc(S(=O)(=O)NCCC3=CCCCC3)ccc2F)cc1	-15.8% (inactive)	-3.48		
CCOC(=O)c1c2ccccc2[n+]([O-])n1CCO		-10.4		18.4 µM (active)
Fc1ccc(COc2ccc(-c3nnco3)cc2)c(Cl)c1	-21.8% (inactive)	3.42		
O=[N+]([O-])c1cccc(S(=O)(=O)NCc2ccncc2)c1		-3.97		10.3 µM (active)
CCOc1cc(/C=C2\SC(=N)N(c3nonc3N)C2=O)ccc1OCC(N)=O	-17.3% (inactive)	1.49		
O=C(NCCNC(=O)c1ccccc1O)c1ccccc1O		-28.8		9.2 µM (active)
COc1ccc(OCC(=O)NCCCn2ccnc2)cc1	19.8% (inactive)	17.2		
CCc1ccc(NC(=O)c2nc(S(=O)(=O)Cc3ccccc3)ncc2Cl)cc1		-18.2		1.16 µM (active)
O=C(CCN1CCCC1)Nc1cccc(Br)c1		-0.144	inactive	
COc1ccc(-n2nc(C(=O)NCC(=O)N3CCN(Cc4ccccc4)CC3)c3ccccc3c2=O)c(OC)c1		10.3	inactive	
COc1ccc(C(=O)N2CCC(=O)N(C(CO)Cc3ccccc3)CC2)cc1 (configuration not stated)	1.55% (inactive)	-2.26		
COc1cccc(CNC(=O)CCC2CCCN(C(=O)c3cc(C)on3)C2)c1 (configuration not stated)	3.38% (inactive)	6.95		
COc1ccccc1CNC(=O)CCn1c(=O)[nH]c2ccsc2c1=O	1.06% (inactive)	-12.6		
Cc1nn(C)c(C)c1S(=O)(=O)N(CC(=O)NCCN1CCOCC1)c1ccc(C(C)C)cc1		12.7	inactive	
